# Publication PMC8384837, “Expanding the binding specificity for RNA recognition by a PUF domain”
# Target: PUM1 PUF domain R5-RAQ (Homo sapiens, UniProt Q14671 828-1176, C1007R;R1008A)
# Assay: yeast three-hybrid, YBZ-1, SC-Leu-His + 0.5 mM 3-AT, 4 days
# Conditions: tags: N-Gal4 AD-HA kept; label: inside an RPR1-promoter hybrid RNA with tandem MS2 sites; ssRNA
# Summary of the method: (§1)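 Repeat regions from input (SC-Leu) and selection (SC-Leu-His + 0.5 mM 3-AT) plates were PCR-amplified and Illumina-sequenced after four days of growth. The cells were strain YBZ-1 with a LexA–MS2 coat fusion and a HIS3 reporter, co-expressing Pumilio-1 PUF domain libraries and matching RNA elements from a centromeric plasmid. The interaction score is the log change in variant frequency from input to selection, taken in log2 with a pseudocount of 1 for absent variants.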
# Sequence of PUM1 PUF domain R5-RAQ (Q14671 828-1176 C1007R/R1008A): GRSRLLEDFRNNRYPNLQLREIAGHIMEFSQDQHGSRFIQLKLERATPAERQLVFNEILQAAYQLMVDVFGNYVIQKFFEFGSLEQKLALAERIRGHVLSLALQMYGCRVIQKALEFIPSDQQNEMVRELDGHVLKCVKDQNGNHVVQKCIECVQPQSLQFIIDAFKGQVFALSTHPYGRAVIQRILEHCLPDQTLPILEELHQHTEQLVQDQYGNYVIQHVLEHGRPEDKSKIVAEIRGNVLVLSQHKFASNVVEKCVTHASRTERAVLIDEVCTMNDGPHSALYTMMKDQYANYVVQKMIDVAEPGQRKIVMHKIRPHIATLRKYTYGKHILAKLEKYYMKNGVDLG
row,Sequence,binding signal
1,GGCUAGAACUAGUGGAUCCCCCGGCGCCCGGCGGCUCGAGCCCGGGUAAGUGUUAAUAGUCUGCAUGCCGCCGGGCGCCAUGCCUGCAGGUCGACUCUAGAAAACAUG,4.06 log2 enrichment (interaction score)
2,GGCUAGAACUAGUGGAUCCCCCGGCGCCCGGCGGCUCGAGCCCGGGUAAGUGUAAAUAGUCUGCAUGCCGCCGGGCGCCAUGCCUGCAGGUCGACUCUAGAAAACAUG,1.44 log2 enrichment (interaction score)
3,GGCUAGAACUAGUGGAUCCCCCGGCGCCCGGCGGCUCGAGCCCGGGUAAGUGUCAAUAGUCUGCAUGCCGCCGGGCGCCAUGCCUGCAGGUCGACUCUAGAAAACAUG,4.49 log2 enrichment (interaction score)

# Target: PUM1 PUF domain R3-FYG (Homo sapiens, UniProt Q14671 828-1176, C935F;R936Y;Q939G)
# Sequence (Q14671 828-1176 C935F/R936Y/Q939G): as the sequence (Q14671 828-1176 C1007R/R1008A) above, with C108F, R109Y, Q112G, R180C, A181R counted along it
# Assay: as above
# Conditions: tags: N-Gal4 AD-HA kept; label: inside an RPR1-promoter hybrid RNA with tandem MS2 sites; ssRNA
# Summary of the method: as §1
row,Sequence,binding signal
1,GGCUAGAACUAGUGGAUCCCCCGGCGCCCGGCGGCUCGAGCCCGGGUAAGUGUAAAUAGUCUGCAUGCCGCCGGGCGCCAUGCCUGCAGGUCGACUCUAGAAAACAUG,4.62 log2 enrichment (interaction score)
2,GGCUAGAACUAGUGGAUCCCCCGGCGCCCGGCGGCUCGAGCCCGGGUAAGUGUAAUUAGUCUGCAUGCCGCCGGGCGCCAUGCCUGCAGGUCGACUCUAGAAAACAUG,5.45 log2 enrichment (interaction score)
3,GGCUAGAACUAGUGGAUCCCCCGGCGCCCGGCGGCUCGAGCCCGGGUAAGUGUAAGUAGUCUGCAUGCCGCCGGGCGCCAUGCCUGCAGGUCGACUCUAGAAAACAUG,7.3 log2 enrichment (interaction score)
